# In all, about 81,000 sequences were measured (“one-hybrid fitness for binding NBS DNA”: median about -0.1, highest 2% from about 0.36 on). Only a selection was taken, and the highest values are over-represented in it overall.
# B1: Caulobacter ParB omega fusion; a variant is named by its letters at X, in order, B8GW30 (parent)
# chain: MESVVVGEPGMSEGRRGLGRGLSALLGEVDAAPAQAPGEQLGGSREAPIEILQRNPDQPRRTFREEDLEDLSNSIREKGVLQPILVRPSPDTAGEYQIVAGERAWRAAQRAGLKTVPIMVRELDDLAVLEIGIIENVQRADLNVLEEALSYKVLMEKFERTQENIAQTIGKSXSHVANXMRLLXLPDEVQSYLVSGELTAXHARAIAAAADPVALAKQIIEGGLSVRETEALARKAPNLSAGKSKGGRPPRVKDTDTQALESDLSSVLGLDVSIDHRGSTGTLTITYATLEQLDDLCNRLTRGI
# Variants of: B1
# Assay: one-hybrid fitness for binding NBS DNA (the Noc-binding site; scaled: cognate 1, non-cognate 0); higher = stronger binding
# Conditions: with NBS DNA site
# How it was run: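 Fitness is the rescaled log change in variant-to-wild-type read ratio, measured by Illumina sequencing of plasmids before and after bacterial one-hybrid selection. The scale puts cognate at 1 and non-cognate at 0. Selection of Caulobacter ParB libraries, four specificity codons randomised, took place in E. coli USO with a HIS3 reporter, site 19 bp from the promoter, over 48 hours at 37°C on M9-minus-histidine with 0.1 mM IPTG and 5 mM 3-AT.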
row,Variant,one-hybrid fitness for binding NBS DNA
1,LEGG,≤ 0.2
2,TKHA,≤ 0.2
3,QTGP,≤ 0.2
4,QTGD,≤ 0.2
5,QTGC,0.246
6,QTGS,0.557
7,QTGH,0.424
8,QTGN,0.255
9,LWYM,≤ 0.2
10,PADY,≤ 0.2
11,QPYS,≤ 0.2
12,CWIS,≤ 0.2
13,QCYS,0.432
14,CWIG,0.406
15,QSPS,≤ 0.2
16,QCIS,0.364
17,CWRG,≤ 0.2
18,QCDS,0.28
19,QSIS,0.232
20,QCPS,0.299
21,QSYS,0.337
22,QSRS,0.64
23,PLRP,≤ 0.2
24,SMYN,≤ 0.2

row,Variant,one-hybrid fitness for binding NBS DNA
1,RGCR,≤ 0.2
2,TCIC,≤ 0.2
3,TTYN,≤ 0.2
4,TLLD,≤ 0.2
5,KIRT,≤ 0.2
6,QPRS,≤ 0.2
7,QCRP,0.352
8,QCRS,0.748
9,RLTP,≤ 0.2
10,RCTS,0.516
11,RTTS,0.484
12,RLTH,≤ 0.2
13,RTTP,≤ 0.2
14,RLTS,0.396
15,RTTH,0.24
16,RFTS,0.285
17,RATS,0.433
18,RATD,≤ 0.2
19,RPTS,≤ 0.2
20,RATH,≤ 0.2
21,YRMT,≤ 0.2
22,EQDS,≤ 0.2
23,AANY,≤ 0.2
24,LYKT,≤ 0.2

row,Variant,one-hybrid fitness for binding NBS DNA
1,ECMG,≤ 0.2
2,FKTC,≤ 0.2
3,RSTD,≤ 0.2
4,RITH,≤ 0.2
5,RSTH,≤ 0.2
6,RSTS,0.433
7,RITN,≤ 0.2
8,RHTN,≤ 0.2
9,RITS,0.384
10,RKTD,≤ 0.2
11,RKTS,0.583
12,RHTP,≤ 0.2
13,RKTH,0.233
14,RHTS,0.446
15,LQLL,≤ 0.2
16,ECRD,≤ 0.2
17,QQMC,≤ 0.2
18,IARN,≤ 0.2
19,SSHP,≤ 0.2
20,VQNC,≤ 0.2
21,RMTN,≤ 0.2
22,RMTS,0.433
23,RMTD,≤ 0.2
24,YHNT,≤ 0.2

row,Variant,one-hybrid fitness for binding NBS DNA
1,PFSK,≤ 0.2
2,QCMS,0.379
3,QPMS,≤ 0.2
4,QKMS,0.414
5,QKMH,≤ 0.2
6,QSMS,0.302
7,QRMQ,0.385
8,QRMK,0.404
9,QCMK,≤ 0.2
10,QSMQ,≤ 0.2
11,QAMQ,≤ 0.2
12,QKMD,≤ 0.2
13,QSMK,≤ 0.2
14,GNCM,≤ 0.2
15,LRKY,≤ 0.2
16,GYLG,≤ 0.2
17,KRMH,≤ 0.2
18,FYYR,≤ 0.2
19,DHLS,≤ 0.2
20,ANLH,≤ 0.2
21,SFVC,≤ 0.2
22,PQMI,≤ 0.2
23,AHHY,≤ 0.2
24,RHNK,≤ 0.2

row,Variant,one-hybrid fitness for binding NBS DNA
1,QMCI,≤ 0.2
2,PANW,≤ 0.2
3,VVKL,≤ 0.2
4,QTMS,0.463
5,QRMH,0.499
6,QRMP,≤ 0.2
7,QRML,0.219
8,QPMY,≤ 0.2
9,QRMN,0.295
10,QRMD,0.26
11,QRMY,0.463
12,QTMN,≤ 0.2
13,QRMS,0.623
14,QCMY,≤ 0.2
15,QTMH,0.263
16,YNGT,≤ 0.2
17,HRHE,≤ 0.2
18,VIRT,≤ 0.2
19,WQEG,≤ 0.2
20,FKND,≤ 0.2
21,AVDT,≤ 0.2
22,IGHS,≤ 0.2
23,QQID,≤ 0.2
24,QQIS,0.352

row,Variant,one-hybrid fitness for binding NBS DNA
1,QQPH,≤ 0.2
2,QQPT,0.379
3,QQIT,0.389
4,QQPS,0.26
5,MQSG,≤ 0.2
6,VVCV,≤ 0.2
7,YLMA,≤ 0.2
8,QYTP,≤ 0.2
9,QYTN,≤ 0.2
10,QYTD,≤ 0.2
11,QYTS,0.396
12,QYTR,0.572
13,QYTM,≤ 0.2
14,QYTT,0.401
15,QYTY,≤ 0.2
16,QYTH,0.202
17,AEMG,≤ 0.2
18,GTMM,≤ 0.2
19,HAVV,≤ 0.2
20,QQNH,0.355
21,QQDP,≤ 0.2
22,QQNR,0.786
23,QQND,≤ 0.2
24,QQDR,0.388

row,Variant,one-hybrid fitness for binding NBS DNA
1,QQDC,≤ 0.2
2,MWSL,≤ 0.2
3,SQER,≤ 0.2
4,THTW,≤ 0.2
5,TSGY,≤ 0.2
6,ASWL,≤ 0.2
7,TAQM,≤ 0.2
8,QTME,≤ 0.2
9,QAFR,0.427
10,QAFS,0.218
11,QAAN,≤ 0.2
12,QAFD,≤ 0.2
13,QAAD,≤ 0.2
14,QAAR,0.511
15,PSVW,≤ 0.2
16,VMFK,≤ 0.2
17,EIKV,≤ 0.2
18,RPPM,≤ 0.2
19,RAGP,≤ 0.2
20,RAIR,0.207
21,RAGR,0.471
22,RAWR,0.248
23,RARR,0.635
24,RANR,0.507

row,Variant,one-hybrid fitness for binding NBS DNA
1,RAYR,0.412
2,RANN,≤ 0.2
3,RAGH,≤ 0.2
4,RAPR,≤ 0.2
5,RALR,0.32
6,RADR,≤ 0.2
7,YIKT,≤ 0.2
8,MVAC,≤ 0.2
9,NQHS,≤ 0.2
10,NVTV,≤ 0.2
11,SDLG,≤ 0.2
12,PSTD,≤ 0.2
13,PRAY,≤ 0.2
14,THTY,≤ 0.2
15,TQQW,≤ 0.2
16,PELM,≤ 0.2
17,PRWT,≤ 0.2
18,RAQM,≤ 0.2
19,RASP,≤ 0.2
20,RASD,≤ 0.2
21,RAHP,≤ 0.2
22,RACH,≤ 0.2
23,RACR,0.379
24,RAQR,0.43

row,Variant,one-hybrid fitness for binding NBS DNA
1,RASR,0.417
2,RACP,≤ 0.2
3,RAHH,≤ 0.2
4,RAHR,0.487
5,RAQH,≤ 0.2
6,FSRL,≤ 0.2
7,GGQY,≤ 0.2
8,MRLP,≤ 0.2
9,AHPF,≤ 0.2
10,YNKI,≤ 0.2
11,KTLA,≤ 0.2
12,NNIC,≤ 0.2
13,PFKH,≤ 0.2
14,HTRG,≤ 0.2
15,QMDN,≤ 0.2
16,QMRD,0.277
17,QMYN,≤ 0.2
18,QMRF,0.303
19,QMRS,0.691
20,QMYS,0.405
21,QMLS,0.317
22,QMIS,0.289
23,QMRH,0.584
24,QMRN,0.439

row,Variant,one-hybrid fitness for binding NBS DNA
1,QMRP,0.291
2,QMPS,0.235
3,AQGA,≤ 0.2
4,NRGC,≤ 0.2
5,PIMT,≤ 0.2
6,PWNH,≤ 0.2
7,RINY,≤ 0.2
8,GPRC,≤ 0.2
9,TMHE,≤ 0.2
10,KEWT,≤ 0.2
11,MTEF,≤ 0.2
12,QMAH,0.231
13,QMAD,≤ 0.2
14,QMAS,0.389
15,VIGG,≤ 0.2
16,QTVK,≤ 0.2
17,QLKK,0.346
18,QKKK,0.437
19,QTSK,0.224
20,QMPK,≤ 0.2
21,QPKK,≤ 0.2
22,QMWK,≤ 0.2
23,QTKK,0.596
24,QCKK,0.485

row,Variant,one-hybrid fitness for binding NBS DNA
1,QKIK,≤ 0.2
2,QKVK,≤ 0.2
3,QMKK,0.436
4,THAP,≤ 0.2
5,SMSM,≤ 0.2
6,VLYQ,≤ 0.2
7,MNTI,≤ 0.2
8,MEPN,≤ 0.2
9,DERT,≤ 0.2
10,AAYK,≤ 0.2
11,LNIG,≤ 0.2
12,VYES,≤ 0.2
13,PHHR,≤ 0.2
14,NAEF,≤ 0.2
15,NGVK,≤ 0.2
16,AANT,≤ 0.2
17,QRLK,0.329
18,QHQK,≤ 0.2
19,QAHK,≤ 0.2
20,QSVK,≤ 0.2
21,QIKK,0.243
22,QAVK,≤ 0.2
23,QAKK,0.396
24,QSKK,0.412

row,Variant,one-hybrid fitness for binding NBS DNA
1,QHRK,0.362
2,QRVK,0.218
3,QRKK,0.777
4,QHKK,0.416
5,TDTW,≤ 0.2
6,VHWG,≤ 0.2
7,DTCT,≤ 0.2
8,VLPC,≤ 0.2
9,GGCG,≤ 0.2
10,PDVF,≤ 0.2
11,YPIT,≤ 0.2
12,SGYG,≤ 0.2
13,SCFT,≤ 0.2
14,METY,≤ 0.2
15,RRMS,0.628
16,RRMH,0.403
17,RRMD,≤ 0.2
18,RRMN,0.245
19,RCMH,≤ 0.2
20,RRMP,≤ 0.2
21,TKWD,≤ 0.2
22,AEDA,≤ 0.2
23,APCN,≤ 0.2
24,YRRI,≤ 0.2

row,Variant,one-hybrid fitness for binding NBS DNA
1,AVHL,≤ 0.2
2,TDRM,≤ 0.2
3,TYEH,≤ 0.2
4,HSVS,≤ 0.2
5,ARTM,≤ 0.2
6,HHLA,≤ 0.2
7,QTMT,0.551
8,QYMT,0.416
9,QMMT,0.378
10,QYMN,≤ 0.2
11,QYMP,≤ 0.2
12,QTMD,≤ 0.2
13,QYMS,0.314
14,QYMH,≤ 0.2
15,QYMY,0.453
16,QMMS,0.333
17,QMMF,≤ 0.2
18,QTMP,≤ 0.2
